According to PubChem BioAssay:
Active and inactive are the calls of the source.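 Rule for the calls, unless noted: active = inhibition at or above 50% at 10 µM; inactive = inhibition below 50%.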

How the values were obtained:
[1] = inhibitors of TNFa-induced NFkB p65 translocation, primary screen, imaging, HUVEC, MLSMR starter and 10KST1 sets (AID 438;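 active = inhibition above 20% together with a positive visual image hit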;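 note: compound added about 3h40 before a 20 min TNFalpha stimulation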;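 for inhibition: signal is the nuclear over cytoplasmic p65 intensity ratio per well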); conditions: HUVEC TNFa-induced p65 nuclear translocation; cell count: measured here: nuclei count (cytotoxicity indicator), at 2.08 µM; inhibition: at 2 µM, stronger effect = higher value, 0% TNFa-plus-vehicle, 100% no-TNFa wells
[2] = inhibitors of mutant huntingtin aggregation, primary screen, imaging, exon1htt(103Q)mCFP cells, high-content imaging (AID 483;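 active = visual image review flags a hit and inhibition of aggregation exceeds 20%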;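 note: compound exposure lasted 3 days before fixation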;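 for nuclei count: percent of the per-plate median nuclei count of sample wells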); conditions: exon1htt(103Q)mCFP cell line, aggregate imaging, at 2 µM; inhibition of aggregation: stronger effect = higher value; nuclei count: measured here: cell count, toxicity
[3] = inhibitors of E-selectin induction by TNFa, primary screen, imaging, HUVEC, immunofluorescence, MLSMR starter and 10KST1 sets (AID 487;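 active = visually confirmed hit in the image check and inhibition above 20%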;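 for inhibition: signal is fraction of cell area covered by stained E-selectin grains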;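 for nuclei count: 100% = median nuclei count of all wells on the same plate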); conditions: HUVEC TNFalpha-induced E-selectin immunofluorescence imaging, at 2 µM; inhibition: stronger effect = higher value; nuclei count: measured here: cell number, toxicity
[4] = biological target: Voltage-gated potassium channel subunit beta-2 (Rattus norvegicus) (UniProt P62483); assay: KvBeta enzyme negative modulators, primary screen, biochemical, NADPH fluorescence (AID 622;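 active = fluorescence slope higher than the sample average by over 3 SD, cut at about -0.22 in these data, passing the limit was not always enough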;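 note: slope of raw intensity against log time taken from 70 to 1610 s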); conditions: recombinant KvBeta, 4-cyanobenzaldehyde reduction, at 10 µM, stronger effect = higher value
[5] = biological target: Voltage-gated potassium channel subunit beta-2 (Rattus norvegicus) (UniProt P62483); assay: KvBeta positive modulators, primary screen, biochemical, NADPH fluorescence (AID 623;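 active = NADPH fluorescence slope more negative than the mean of all samples by about 3 SD, 99.7% confidence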;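 note: fluorescence intensity change per second fitted from 20 to 320 s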); conditions: Recombinant KvBeta, NADPH fluorescence decrease slope, 10 min; at 10 µM; stronger effect = lower value
[6] = biological target: Alpha-2C adrenergic receptor (Homo sapiens) (UniProt P18825); assay: modulators of alpha2C/GIRK thallium flux, primary screen, cell-based, HEK293 alpha2C/GIRK1/2 (AID 624;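 active = fluorescence slope after compound addition differing from the mean of all screened samples at 99.7% confidence, in either direction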;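 note: slope of fluorescence ratio to pre-addition baseline per second over 15 to 24 s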); conditions: thallium flux BTC fluorescence, at 10 µM, actives lie on both sides
[7] = inhibitors of Sendai virus-induced IRF3 signaling, primary screen, TLR/RLR signaling modifier project, cell-based, Sendai virus stimulus, luciferase, 10K MLSCN set (AID 602276); conditions: HEK293 RL24 IRF3 luciferase reporter, at 10 µM, stronger effect = higher value;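 note: firefly luciferase from ISG56 promoter only with Renilla not read in this screen; 0% = Sendai virus plus DMSO and 100% = medium plus DMSO without virus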
[8] = inhibitors of poly I:C-induced TLR3 signaling, primary screen, cell-based, poly I:C stimulus, luciferase, 10K MLSCN set (AID 602277;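 active = inhibition of the reporter signal at or above 50%; inactive = inhibition below 50%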); conditions: HEK293-TLR3 RL24 IRF3 luciferase reporter, at 10 µM, stronger effect = higher value

Chain of Voltage-gated potassium channel subunit beta-2 (Rattus norvegicus) (P62483 whole entry, looked up): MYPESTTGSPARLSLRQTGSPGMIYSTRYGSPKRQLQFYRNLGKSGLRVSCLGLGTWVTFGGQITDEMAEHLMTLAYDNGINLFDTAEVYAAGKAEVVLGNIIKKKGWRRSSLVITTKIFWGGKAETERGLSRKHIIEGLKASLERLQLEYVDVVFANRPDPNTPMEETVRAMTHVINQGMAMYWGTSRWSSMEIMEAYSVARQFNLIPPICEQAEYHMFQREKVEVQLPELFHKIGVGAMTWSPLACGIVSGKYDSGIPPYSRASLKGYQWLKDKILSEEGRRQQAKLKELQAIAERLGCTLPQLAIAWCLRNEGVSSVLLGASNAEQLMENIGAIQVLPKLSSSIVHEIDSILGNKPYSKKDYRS
Chain of Alpha-2C adrenergic receptor (Homo sapiens) (P18825 whole entry, looked up): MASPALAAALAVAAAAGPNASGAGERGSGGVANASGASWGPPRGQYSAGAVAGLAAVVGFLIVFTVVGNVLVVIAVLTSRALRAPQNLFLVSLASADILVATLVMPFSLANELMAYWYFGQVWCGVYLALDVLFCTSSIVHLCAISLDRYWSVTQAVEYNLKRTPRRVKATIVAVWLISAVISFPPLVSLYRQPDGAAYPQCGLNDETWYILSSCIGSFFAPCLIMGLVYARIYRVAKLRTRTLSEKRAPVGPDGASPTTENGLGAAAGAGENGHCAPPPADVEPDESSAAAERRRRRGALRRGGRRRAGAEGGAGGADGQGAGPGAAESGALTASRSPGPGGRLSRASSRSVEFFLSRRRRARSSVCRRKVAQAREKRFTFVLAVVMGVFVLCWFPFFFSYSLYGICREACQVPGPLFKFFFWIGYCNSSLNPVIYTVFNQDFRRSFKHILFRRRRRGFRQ

SMILES	cell count [1]	inhibition [1]	inhibition of aggregation [2]	nuclei count [2]	inhibition [3]	nuclei count [3]	fluorescence slope [4]	NADPH fluorescence slope [5]	slope [6]	inhibition [7]	inhibition [8]
COc1ccccc1N1CCN(C(=O)CN(Cc2ccc(Cl)cc2)S(C)(=O)=O)CC1	458	-7.3% (inactive)	-18.6% (inactive)	112%	-130% (inactive)	174%	-0.49 (inactive)	7.6e-06 (inactive)	0.00623 (inactive)	17.3% (inactive)	24.8% (inactive)
O=C(CC1CCS(=O)(=O)C1)Nc1ccc[nH]c1=O (stereo not drawn)	475	-4.7% (inactive)	-4.6% (inactive)	63.8%	42.5% (inactive)	49%	-0.41 (inactive)	-6.4e-05 (inactive)	0.0024 (inactive)	16.2% (inactive)	8.75% (inactive)
CCCCSc1nc2c(cnn2-c2ccc(F)cc2)c(=O)[nH]1	619	-10.7% (inactive)	13.9% (inactive)	81.3%	-19.6% (inactive)	122%	-0.458 (inactive)	-3.7e-05 (inactive)	0.00558 (inactive)	4.85% (inactive)	12.8% (inactive)
COc1ccc(OCCC(=O)NCc2ccccc2)cc1	694	0.4% (inactive)	19.2% (inactive)	91.9%	-93.5% (inactive)	102%	-0.509 (inactive)	9e-06 (inactive)	0.00495 (inactive)	4.97% (inactive)	7.69% (inactive)
CCC(=O)Nc1ccc(NC(=O)c2cccc(OC)c2)nc1	742	-7.5% (inactive)	-5.7% (inactive)	105%	-92.8% (inactive)	160%	-0.465 (inactive)	1.2e-05 (inactive)	0.00556 (inactive)	-60.4% (inactive)	-106% (inactive)
CC1CCCN(C(=O)CN2C(=O)c3ccccc3C2=O)C1 (stereo not drawn)	432	4.9% (inactive)	15.5% (inactive)	136%	-27.3% (inactive)	102%	-0.272 (inactive)	-3.7e-05 (inactive)	0.00658 (inactive)	14.5% (inactive)	20.6% (inactive)
Cc1cccc(-c2c3c(=O)n(C)c(=O)n(C)c3cn2-c2ccc(O)cc2)c1	363	-2.8% (inactive)	30.8% (inactive)	90.3%	-49.7% (inactive)	98.7%	-0.579 (inactive)	-2.6e-05 (inactive)	0.00566 (inactive)	6.51% (inactive)	17.1% (inactive)
CC(=O)NC(CCS(C)(=O)=O)C(=O)Nc1cc(C)on1 (stereo not drawn)	676	-2.9% (inactive)	26.2% (inactive)	62.5%	-36.9% (inactive)	114%	-0.533 (inactive)	2.6e-05 (inactive)	0.00682 (inactive)	25.9% (inactive)	7.35% (inactive)
CCOc1cc(-c2nc(-c3ccccc3OC)no2)cc(OCC)c1OCC	575	7.7% (inactive)	0.8% (inactive)	98.3%	-68.3% (inactive)	109%	-0.605 (inactive)	-4.7e-05 (inactive)	0.00447 (inactive)	11.5% (inactive)	12.6% (inactive)
CC(C)n1nc(C(=O)Nc2nc3ccc(S(C)(=O)=O)cc3s2)c2ccccc2c1=O	452	-6.8% (inactive)	-5.5% (inactive)	35.2%	-52.1% (inactive)	117%	-0.265 (inactive)	-2.5e-05 (inactive)	0.00538 (inactive)	18.5% (inactive)	29.9% (inactive)
Cc1c(C(=O)NC2CC2)oc2ccc(S(=O)(=O)N3CCCCCC3)cc12	635	3.4% (inactive)	-2.5% (inactive)	92.4%	-102% (inactive)	116%	-0.508 (inactive)	4.1e-05 (inactive)	0.00537 (inactive)	-22.3% (inactive)	-28.3% (inactive)
O=C(Nc1ccc(Cl)cc1C(=O)O)c1ccc2c(c1)C(=O)N(Cc1ccco1)C2=O	366	0.3% (inactive)	-2.8% (inactive)	105%	-34.4% (inactive)	119%	-0.493 (inactive)	-4.3e-05 (inactive)	0.00498 (inactive)	23.5% (inactive)	28.2% (inactive)
CCOC(=O)C1CCN(C(=O)COc2ccc(Cl)cc2Cl)CC1	705	-5.1% (inactive)	8% (inactive)	103%	4.3% (inactive)	104%	-0.613 (inactive)	-1.6e-05 (inactive)	0.00593 (inactive)	3.61% (inactive)	14.2% (inactive)
O=S(=O)(NCc1cn2ccccc2n1)c1cc(F)ccc1F	282	4.3% (inactive)	19.7% (inactive)	78.5%	9.5% (inactive)	88.5%	-0.287 (inactive)	-5.3e-05 (inactive)	0.00441 (inactive)	-0.696% (inactive)	8.79% (inactive)
Cc1cccc2sc(NC(=O)Cn3cccc3)nc12	518	-1.1% (inactive)	-6.6% (inactive)	59.1%	-13.1% (inactive)	100%	-0.603 (inactive)	-2.8e-05 (inactive)	0.0115 (active)	-3.68% (inactive)	-14% (inactive)
O=C(CSc1nnc(COc2ccc(Cl)cc2)o1)OC1CCCCC1	530	-5.9% (inactive)	-7.1% (inactive)	119%	9.7% (inactive)	103%	-0.524 (inactive)	-5.9e-07 (inactive)	0.00539 (inactive)	1.22% (inactive)	-1.92% (inactive)
CCN(CC)C(=O)C1=C(C)Nc2nnnn2C1c1cccnc1 (stereo not drawn)	346	9.3% (inactive)	11.2% (inactive)	102%	-55.9% (inactive)	109%	-0.567 (inactive)	1.1e-05 (inactive)	0.0059 (inactive)	11.8% (inactive)	16.8% (inactive)
CCCCCn1c(CCNC(=O)CCC)nc2ccccc21	635	3.4% (inactive)	-4.9% (inactive)	55%	-30.5% (inactive)	104%	-0.552 (inactive)	-4.5e-05 (inactive)	0.00652 (inactive)	10.2% (inactive)	40.2% (inactive)
Cc1c(Cl)cccc1N1C(=O)c2ccccc2C1=O	275	7.5% (inactive)	-0.9% (inactive)	90.5%	16.9% (inactive)	93.5%	-0.502 (inactive)	-3.6e-05 (inactive)	0.00611 (inactive)	-1.09% (inactive)	15.5% (inactive)
C=CCN1C(=O)C2(c3ccccc31)C1CCCC=C1C(C#N)=C(N)C2(C#N)C#N (stereo not drawn)	752	-19.9% (inactive)	10.4% (inactive)	110%	41% (inactive)	101%	-0.559 (inactive)	-8.6e-06 (inactive)	0.00492 (inactive)	-7.36% (inactive)	-8.22% (inactive)
O=C1c2ccccc2C(Nc2ccc(F)c(Cl)c2)N1Cc1ccco1 (stereo not drawn)	778	-11.6% (inactive)	-4.9% (inactive)	110%	-37.8% (inactive)	105%	-0.442 (inactive)	-5.5e-05 (inactive)	0.0049 (inactive)	5.4% (inactive)	26.8% (inactive)
COc1cc(C(=O)Nc2cc(C)ccn2)cc(OC)c1OC	298	-1.9% (inactive)	4.3% (inactive)	98.4%	-87% (inactive)	113%	-0.472 (inactive)	3.1e-06 (inactive)	0.00568 (inactive)	-4.57% (inactive)	7.2% (inactive)
O=S(=O)(NC1CCCCC1NS(=O)(=O)c1ccc(F)cc1)c1ccc(F)cc1 (stereo not drawn)	334	5.3% (inactive)	-1.8% (inactive)	101%	5.1% (inactive)	112%	-0.503 (inactive)	-3.7e-06 (inactive)	0.00507 (inactive)	21.4% (inactive)	26.6% (inactive)
Cc1ccc(-c2nnc(SCC(=O)N3c4ccccc4NC(=O)C3(C)C)n2N)cc1	809	-0.7% (inactive)	-26.4% (inactive)	93.6%	-92% (inactive)	120%	-0.361 (inactive)	-2.3e-05 (inactive)	0.00498 (inactive)	-12.6% (inactive)	-5.26% (inactive)
Cc1cccc(NC(=O)Cn2c(=O)n(C)c3ccccc32)c1	350	-3.7% (inactive)	2.6% (inactive)	107%	-17.7% (inactive)	107%	-0.417 (inactive)	9.1e-06 (inactive)	0.011 (inactive)	9.53% (inactive)	9.37% (inactive)
CN(C)c1ccc(/C=C/c2ccncc2)cc1	311	-5.5% (inactive)	22.3% (inactive)	83.5%	-76.4% (inactive)	87.8%	-0.382 (inactive)	1.7e-05 (inactive)	0.00338 (inactive)	-62.5% (inactive)	-181% (inactive)
COc1ccc(C(=O)N2CCN(S(=O)(=O)c3cc(Cl)ccc3OC)CC2)cc1	398	7.3% (inactive)	-29.4% (inactive)	64.6%	-74.2% (inactive)	106%	-0.368 (inactive)	-2.2e-05 (inactive)	0.00259 (inactive)	16.1% (inactive)	18% (inactive)
Cc1cc(C(=O)NCCCN2CCOCC2)n(-c2ccccc2)n1	624	3.3% (inactive)	-11.9% (inactive)	92.5%	-29.6% (inactive)	115%	-0.519 (inactive)	-2.1e-05 (inactive)	0.00682 (inactive)	9.1% (inactive)	24.9% (inactive)
